# Screens deposited in PubChem by National Center for Advancing Translational Sciences (NCATS).
# Shown are actives, neighbours in structure and some others; about 11% of the full set was active somewhere.
# HTT ATP protect – cytoprotection in Huntington HTT-Q103 PC12 cell model | Potency, µM (titrated, usually from 56.4 µM), inactives show cytoprotection (ATP increase), most hits filed as activators | AID 1471 | PC12 HTT-Q103 induced, cytoprotection, ATP luminescence, 40 h | 230,000 tested, 0.14% active; further: potency means the concentration at half of the fitted maximal effect; % of control where 0% means no effect; nearly all actives have a fitted effect of over 45% in size
#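 Compounds added alongside 100 nM tebufenozide, which induces toxic Q103 huntingtin exon 1-GFP in stable PC12 cells; surviving cells quantified by luminescent ATP measurement. Medium: phenol red-free DMEM, 5% equine and 5% calf serum.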
# HTT aggregate – reduces HttQ103-GFP aggregates in PC12 cells. AID 1688. PC12 HttQ103-GFP aggregates, Acumen cytometry, 40 h. 220,000 tested, 1.1% active. Potency, µM (doses to about 46.1 µM), inactives show at the highest dose activity change, negative = inhibition, most hits filed as inhibitors; further: potency means the concentration at half of the fitted maximal effect; on the % scale 0 is the no-effect control and ±100 the full control effect; nearly all actives have a fitted effect of over 60% in size
#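 Read-out: GFP aggregate count by laser scanning cytometer (488 nm excitation, 500-530 nm emission, 1–25 µm objects >6 SD above background). Cells: PC12, inducible HTTex1-Q103-GFP, 100 nM tebufenozide; compounds titrated.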
# HPGD inh – blocks human HPGD enzyme activity; purified HPGD, NADH fluorescence kinetic, PGE2 substrate; Potency, µM, without a hit: at the highest dose activity change, negative = inhibition, actives largely listed as inhibitors; 150,000 tested, 4.3% active; active means well fitted inhibition curve with a large enough effect, not every such curve was filed as active; inconclusive means small, poorly fitted or top-dose-only effect, or another doubt; inactive means no such curve, though single readings can be large or run the other way; further: potency means the concentration at half of the fitted maximal effect; on the % scale 0 is the no-effect control and ±100 the full control effect
# Target sequence (P15428 whole entry, looked up): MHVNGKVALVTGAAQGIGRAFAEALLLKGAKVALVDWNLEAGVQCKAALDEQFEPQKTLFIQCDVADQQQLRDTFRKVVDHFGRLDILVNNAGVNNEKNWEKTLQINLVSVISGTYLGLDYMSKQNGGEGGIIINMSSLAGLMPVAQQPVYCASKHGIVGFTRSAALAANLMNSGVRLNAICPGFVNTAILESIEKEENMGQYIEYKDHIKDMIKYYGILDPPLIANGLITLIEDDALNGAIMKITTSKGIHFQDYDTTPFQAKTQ
#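 NADH formation kinetics: reaction with 30 uM PGE2 and 1 mM NAD+ (final), 20 nM enzyme, Tris-HCl pH 8 with Tween 20, after 15 min compound preincubation at room temperature. Fluorescence change, last versus first of five reads.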
# RGS12 GoLoco inh – blocks human Gai1 binding to RGS12 GoLoco peptide, red readout. Gai1:RGS12 GoLoco peptide FP, rhodamine, 10 min. Potency, µM (doses to about 61.6 µM), inactives show at the highest dose activity, negative = inhibition, hits mostly inhibitors. 230,000 tested, 0.44% active; active means well fitted inhibition curve with a large enough effect, not every such curve was filed as active; inactive means no such curve, though single readings can be large or run the other way; further: potency means the concentration at half of the fitted maximal effect; on the % scale 0 is the no-effect control and ±100 the full control effect; nearly all actives have a fitted effect of over 30% in size
# PNC assembly inh – inhibitors of perinucleolar compartment assembly; PC3M PTB-GFP, PNC prevalence imaging, 16 h; hits give low values; 140,000 tested, 3.1% active; AID 2417; activity change (PNC), negative = inhibition, % at 10 µM;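 active means readout at or below -70, meaning at least 70% loss of cells showing the perinucleolar compartment, a nuclear body marking cancer cells; inconclusive means readout between -30 and a set limit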;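 further: plate controls were DMSO wells for no effect and camptothecin positive control wells for full effect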
#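 Read-out is percentage of cells bearing a perinucleolar compartment, from automated 20x imaging of fixed, Hoechst-stained PC3M PTB-GFP cells. Cells were seeded 4 h, then exposed 16 h to compound (23 nl of library stock) in duplicate plates.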
# ALDH1A1 inh – ALDH1A1 (human) enzyme inhibition; Potency, µM (doses to about 75.3 µM), without a hit: at the top dose activity, negative = inhibition, actives largely listed as inhibitors; 220,000 tested, 7.3% active; Purified ALDH1A1, NADH fluorescence, propionaldehyde substrate; P00352; active means well fitted inhibition curve with a large enough effect, not every such curve was filed as active; inconclusive means small, poorly fitted or top-dose-only effect, or another doubt; inactive means no such curve, though single readings can be large or run the other way;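 further: potency means the concentration at half of the fitted maximal effect; plate controls were no enzyme wells and a reference inhibitor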
# Target sequence (P00352 whole entry, looked up): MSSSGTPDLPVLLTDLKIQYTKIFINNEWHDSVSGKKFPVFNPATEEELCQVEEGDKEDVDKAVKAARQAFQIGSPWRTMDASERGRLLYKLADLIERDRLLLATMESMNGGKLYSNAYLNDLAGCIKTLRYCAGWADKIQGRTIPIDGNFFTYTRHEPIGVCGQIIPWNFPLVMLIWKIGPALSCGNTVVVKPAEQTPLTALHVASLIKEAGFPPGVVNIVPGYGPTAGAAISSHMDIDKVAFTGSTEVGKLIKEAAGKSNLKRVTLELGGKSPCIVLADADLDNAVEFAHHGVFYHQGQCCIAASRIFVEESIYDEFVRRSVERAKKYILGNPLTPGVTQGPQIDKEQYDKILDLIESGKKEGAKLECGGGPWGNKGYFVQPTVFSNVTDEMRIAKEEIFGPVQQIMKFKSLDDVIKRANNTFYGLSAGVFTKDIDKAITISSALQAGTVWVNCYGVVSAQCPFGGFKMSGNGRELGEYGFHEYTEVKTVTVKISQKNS
# An asterisk follows results filed as active; ? = inconclusive; . = no result shown; [ ] = dose if it differs, or a comment. Unless noted, the call rests on the fitted dose curve; in most records, active means well fitted curve in the direction sought with a large enough effect; inconclusive means small, poorly fitted or top-dose-only effect, or another doubt; inactive means no such curve, though single readings can be large; an effect the other way counts as inactive or inconclusive.
SMILES,HTT ATP protect,HTT aggregate,HPGD inh,RGS12 GoLoco inh,PNC assembly inh,ALDH1A1 inh
COC(CNC(=O)c1ccc(Cn2c(=S)[nH]c3cc4c(cc3c2=O)OCO4)cc1)OC,-1%,-23%,.,.,-3,-4%
COc1ncc2nc(-c3cn(C)c4ccccc34)c(=O)n(C)c2n1,-49%,.,.,10%,.,?
CC(C)(C)C1CCc2onc(C(=O)O)c2C1 (stereo not given),3%[10 µM],4%[9.22 µM],.,-1%,.,8%
Cc1ccc(CSc2nnc(CC(=O)Nc3ccc(C)cc3)n2C)cc1,-7%,24%,-14%,-35%,100,-11%
O=C(CCCCC(=O)NCc1cccs1)NCc1cccs1,-8%[10 µM],-11%,-5%,1%,32,3%
COc1ccc(CCNc2nnc(Sc3nnnn3-c3ccccc3)s2)cc1OC,-82%[10 µM],?,-7%,6%,-97*,18µM*
CCN(CC)c1ccc(C=N/C(C#N)=C(\N)C#N)cc1,-5%,-1%,-1%,280%,-4,11µM*
Cc1ccc(/C(O)=C2\C(=O)C(=O)N(Cc3cccnc3)C2c2ccccc2[N+](=O)[O-])cc1 (stereo not given),8%[10 µM],-2%,-7%,1%,-13,7.1µM*
CC12CN(Cc3ccccc3)CC(C)(CN(Cc3ccccc3)C1)C2=O,-19%,-6%,.,6%,.,4%
COc1ccc(NS(=O)(=O)c2ccc(Oc3cccc(C(=O)O)c3)cc2)cc1,-57%,-5%,.,1%,.,0.71µM*
O=C(O)C(Sc1ccc(Cl)cc1)Sc1ccc(Cl)cc1,4%[10 µM],.,-13%,202%[14.2 µM],.,10%[13.5 µM]
Nc1nnc(-c2cccc([N+](=O)[O-])c2)s1,3%[10 µM],-9%[9.22 µM],.,10%,.,3%
CCOc1ccc(NC(=O)c2cccnc2C(=O)O)cc1,-8%,10%,-6%,21%,17,22µM*
CCc1ccc2c(c1)[C@H]1OCC[C@H]1[C@@H](c1cccs1)N2,.,6%,-20%,-4%,-109*,-2%
NNC(=O)c1ccc(Cn2cc(Cl)cn2)cc1,.,-6%,-4%,0%,22,11µM*
COc1cccc(N(C)C(=S)Oc2ccc3c(c2)CCCC3)n1,-88%,-13%,.,4%,.,.
CCOc1cc(N2CCOCC2)c(OCC)cc1NC(=S)NCCCOC,-22%,-6%,.,1%,.,-15%
S=c1[nH]nc(-c2ccc3ccccc3n2)n1-c1ccccc1,24%[10 µM],22%,28µM*,7%,?,?
N#CC(C#N)=C(N)/C(C#N)=C/c1ccc2[nH]ccc2c1,-8%,.,.,58%,.,13µM*
COc1ccc(CNC(=O)CSCc2cnn(-c3ccccc3)c2-n2cccc2)cc1,-15%,-19%,-11%,11%,16,?
COc1ccc(NC(=S)N2CCN(c3ncccn3)CC2)c(OC)c1,-5%[10 µM],-24%[9.22 µM],.,10%,.,.
O=C(CSc1ncccn1)NC(=O)c1ccccc1,-28%,-6%,.,-45%,.,?
c1ccc2[nH]c(SCc3cscn3)nc2c1,13%,6%,-4%,9%,-103*,12%
COc1ccccc1N1CCN(C(c2ccc(N(C)C)cc2)c2nnnn2CCc2ccccc2)CC1 (stereo not given),-1%[10 µM],?,-22%,14%,6,22µM*
Cc1sc2c3ccsc3ccc2[n+]1C,20%,?,.,-5%,.,4.5µM*
SMILES,HTT ATP protect,HTT aggregate,HPGD inh,RGS12 GoLoco inh,PNC assembly inh,ALDH1A1 inh
COc1ccc(C(=O)Cn2ccsc2=NC(C)=O)cc1,17%,11%,.,2%,.,7%
CN(C)CCCCN1CCc2c(n(C)c3ccccc23)C1=O,12%[10 µM],.,-8%,7%[14.2 µM],.,12%[13.5 µM]
CCNC(=O)/C=C/c1cccc(Br)c1,-9%,1%,.,.,.,.
Cc1ccccc1OS(=O)(=O)c1cn(C)c(=O)n(C)c1=O,6%[10 µM],-1%,.,-5%,.,17%
N#Cc1c(NC(=O)c2ccncc2)sc2c1CCC2,-13%[10 µM],14%,-22%,60%,-15,10µM*
CC12CCC(C(=O)Nc3ccc(SC(F)F)cc3)(CC1=O)C2(C)C (stereo not given),-4%,-5%,-2%,3%,36,4%
O=C1OCCN1/N=C\c1ccc([N+](=O)[O-])o1,7%[40.3 µM],.,-12%,-2%[21.6 µM],.,-6%[20.9 µM]
C=CCN1C(=O)C(CC(=O)O)SC1=Nc1ccc(C(=O)O)cc1 (stereo not given),-15%,-17%,.,8%,.,6%
CC1(C)CC(NC(=O)C2CCCCC2C(=O)O)CC(C)(C)N1 (stereo not given),-16%[10 µM],21%[9.22 µM],-3%,-3%,-99*,6%
Cc1c(NC(=O)c2ccc(COc3ccc4ccccc4c3)o2)c(=O)n(-c2ccccc2)n1C,-16%[0.074 µM],-26%,35µM*,-9%,42,?
O=C(NCc1cccs1)c1ccc(Cl)c(S(=O)(=O)N2CCCC2)c1,.,-3%,.,5%,.,6%
N[C@H]1[C@@H](C(=O)O)[C@H]2C=C[C@H]1C2,-18%[10 µM],.,2%,-3%[14.2 µM],.,0.5µM*
COc1ccc(C2NC(=S)N(c3ccccc3)C(C)=C2C(=O)Nc2ccccc2)cc1 (stereo not given),-1%,1%,-16%,-2%,-13,2µM*
CCn1c(=O)c(C(=O)Nc2nc3ccccc3[nH]2)c(O)c2ccccc21,-35%,10µM*,-7%,9%,1,9%
O=C(c1ccco1)N1CCN(C(=O)c2cc(-c3ccccc3)nc3ccccc23)CC1,-27%,3%,-13%,3%,-8,-1%
N=c1c2c(n(Cc3ccc(Cl)cc3)c3c1CCC3)CCC2,-74%,?,-30%,8%,?,-3%
c1ccc(OCc2nn3c(Cn4cnc5ccccc54)nnc3s2)cc1,11%,-18%,11µM*,-8%,?,19µM*
CC1CCN(C(=O)c2ccc(NS(=O)(=O)c3cccc4cccnc34)cc2)CC1,12%[10 µM],-19%[9.22 µM],.,-2%,.,.
COC(=O)Cn1c(=NC(=O)C2COc3ccccc3O2)sc2cc(S(N)(=O)=O)ccc21 (stereo not given),-2%[10 µM],-4%,-4%,2%,-134*,-1%
COc1ccc(CC(NC(C)=O)C(=O)NC2CCN(C(=O)NCc3ccccc3)CC2)cc1OC (stereo not given),7%,-20%,-7%,7%,-1,1%
CCOc1cc(N2CCOCC2)c(OCC)cc1NC(=O)Cc1ccc(OC)c(OC)c1,-15%,6%,-5%,7%,-124*,-4%
C/C(=N\O)c1oc2ccc3c(C)cc(=O)oc3c2c1C,7%[10 µM],-11%[9.22 µM],.,-1%,.,.
COc1ccc(C(=O)Cn2nnc(-c3ccccc3NC(=O)C3CCCCC3)n2)cc1,-20%,13µM*,-13%,-4%,15,0.28µM*
COC(=O)CSc1nnc(CNC(=O)c2ccccc2OC)n1C,-16%,13%,-6%,-4%,-88*,-3%
CCOc1ccc(/C=C2/C(=N)N3OC(C)=CC3=NC2=O)cc1OC,-14%,-9%,.,8%,.,?
O=P(O)(CCP(=O)(O)c1ccccc1)c1ccccc1,4%[10 µM],.,-4%,-1%[14.2 µM],.,-2%[13.5 µM]
O=C(O)CN1CCCC1=Nc1ccccc1,-12%,7%,-8%,-20%,-11,89µM*
